# The campaign covered roughly 5,500 compounds. About 2,000 (36%) were called active. About 18% were inconclusive and are not listed. This is one part of the list. A number with no mark means an inactive call. No stated cut-off is given here; in the data, active means normalized growth mostly below about 0.91 (no sharp cut-off); inconclusive means no clear call, values can overlap the other calls; inactive means mostly above about 0.92.
# Assay: chemical genetic growth profiling, strain panel (AID 1159580);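 further: tested at 20 µM; growth read once vehicle control cultures reached saturation at 30 °C; 1 = growth at the plate median or of vehicle wells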
# Conditions: growth OD
smiles,measurement,setting,value
Nc1ncnc2c1ncn2C1O[C@H](COP(=O)(O)O)[C@@H](O)[C@H]1O (some centres not stated),normalized growth,"S. cerevisiae deletion strains, locus YJR075W, strain HOC1, stronger effect = lower value",1.04
same,normalized growth,"S. cerevisiae deletion strains, locus YKL009W, strain mrt4, stronger effect = lower value",1.02
same,normalized growth,"S. cerevisiae deletion strains, locus YKL068W, stronger effect = lower value",0.993
same,normalized growth,"S. cerevisiae deletion strains, locus YKL085W, strain MDH1 (second series), stronger effect = lower value",1
same,normalized growth,"S. cerevisiae deletion strains, locus YKL085W, strain MDH1, stronger effect = lower value",1
same,normalized growth,"S. cerevisiae deletion strains, locus YKL160W, strain elf1, stronger effect = lower value",1
same,normalized growth,"S. cerevisiae deletion strains, locus YKL190W, strain CNB1, stronger effect = lower value",1.01
same,normalized growth,"S. cerevisiae deletion strains, locus YKR001C, strain vps1, stronger effect = lower value",0.581 (active)
same,normalized growth,"S. cerevisiae deletion strains, locus YKR026C, strain gcn3, stronger effect = lower value",1
same,normalized growth,"S. cerevisiae deletion strains, locus YKR091W, strain srl3, stronger effect = lower value",0.995
same,normalized growth,"S. cerevisiae deletion strains, locus YLL001W, strain dnm1, stronger effect = lower value",1.03
same,normalized growth,"S. cerevisiae deletion strains, locus YLL026W, stronger effect = lower value",1.01
same,normalized growth,"S. cerevisiae deletion strains, locus YLL041C, strain sdh2, stronger effect = lower value",0.981
same,normalized growth,"S. cerevisiae deletion strains, locus YLR027C, strain aat2, stronger effect = lower value",1.02
same,normalized growth,"S. cerevisiae deletion strains, locus YLR039C, strain RIC1, stronger effect = lower value",1.04
same,normalized growth,"S. cerevisiae deletion strains, locus YLR058C, strain SHM2, stronger effect = lower value",1.02
same,normalized growth,"S. cerevisiae deletion strains, locus YLR102C, strain apc9, stronger effect = lower value",0.962
same,normalized growth,"S. cerevisiae deletion strains, locus YLR113W, strain HOG1, stronger effect = lower value",1
same,normalized growth,"S. cerevisiae deletion strains, locus YLR221C, strain rsa3, stronger effect = lower value",0.969
same,normalized growth,"S. cerevisiae deletion strains, locus YLR258W, strain gsy2, stronger effect = lower value",0.987
same,normalized growth,"S. cerevisiae deletion strains, locus YLR262C, strain YPT6 (second series), stronger effect = lower value",1.03
same,normalized growth,"S. cerevisiae deletion strains, locus YLR262C, strain YPT6, stronger effect = lower value",1.02
same,normalized growth,"S. cerevisiae deletion strains, locus YLR268W, strain sec22, stronger effect = lower value",0.627 (active)
same,normalized growth,"S. cerevisiae deletion strains, locus YLR320W, strain mms22, stronger effect = lower value",0.983
same,normalized growth,"S. cerevisiae deletion strains, locus YLR330W, strain CHS5, stronger effect = lower value",1.01
same,normalized growth,"S. cerevisiae deletion strains, locus YLR342W, strain FKS1 (second series), stronger effect = lower value",1.04
same,normalized growth,"S. cerevisiae deletion strains, locus YLR342W, strain FKS1, stronger effect = lower value",1.02
same,normalized growth,"S. cerevisiae deletion strains, locus YLR357W, strain rsc2, stronger effect = lower value",1.02
same,normalized growth,"S. cerevisiae deletion strains, locus YLR370C, strain arc18, stronger effect = lower value",1.01
same,normalized growth,"S. cerevisiae deletion strains, locus YLR371W, strain rom2, stronger effect = lower value",0.986
same,normalized growth,"S. cerevisiae deletion strains, locus YLR384C, strain iki3, stronger effect = lower value",1
same,normalized growth,"S. cerevisiae deletion strains, locus YLR418C, strain cdc73, stronger effect = lower value",0.471 (active)
same,normalized growth,"S. cerevisiae deletion strains, locus YML016C, strain PPZ1, stronger effect = lower value",1.01
same,normalized growth,"S. cerevisiae deletion strains, locus YML032C, strain rad52, stronger effect = lower value",0.417 (active)
same,normalized growth,"S. cerevisiae deletion strains, locus YML120C, strain ndi1, stronger effect = lower value",1.01
same,normalized growth,"S. cerevisiae deletion strains, locus YML124C, strain tub3, stronger effect = lower value",0.829 (active)
same,normalized growth,"S. cerevisiae deletion strains, locus YMR058W, strain fet3, stronger effect = lower value",1.01
same,normalized growth,"S. cerevisiae deletion strains, locus YMR078C, strain ctf18, stronger effect = lower value",0.838 (active)
same,normalized growth,"S. cerevisiae deletion strains, locus YMR125W, strain sto1, stronger effect = lower value",0.987
same,normalized growth,"S. cerevisiae deletion strains, locus YMR129W, stronger effect = lower value",0.994
same,normalized growth,"S. cerevisiae deletion strains, locus YMR205C, strain PFK2, stronger effect = lower value",1.02
same,normalized growth,"S. cerevisiae deletion strains, locus YMR223W, strain ubp8, stronger effect = lower value",0.81 (active)
same,normalized growth,"S. cerevisiae deletion strains, locus YMR231W, strain pep5, stronger effect = lower value",0.999
same,normalized growth,"S. cerevisiae deletion strains, locus YMR263W, strain SAP30, stronger effect = lower value",1.01
same,normalized growth,"S. cerevisiae deletion strains, locus YMR307W, strain GAS1, stronger effect = lower value",0.974
same,normalized growth,"S. cerevisiae deletion strains, locus YNL067W, strain RPL9B, stronger effect = lower value",1.02
same,normalized growth,"S. cerevisiae deletion strains, locus YNL071W, strain lat1, stronger effect = lower value",0.998
same,normalized growth,"S. cerevisiae deletion strains, locus YNL128W, strain TEP1, stronger effect = lower value",1.02
same,normalized growth,"S. cerevisiae deletion strains, locus YNL153C, strain GIM3, stronger effect = lower value",1.01
same,normalized growth,"S. cerevisiae deletion strains, locus YNL183C, strain NPR1, stronger effect = lower value",0.97
same,normalized growth,"S. cerevisiae deletion strains, locus YNL209W, strain ssb2, stronger effect = lower value",0.998
same,normalized growth,"S. cerevisiae deletion strains, locus YNL233W, strain BNI4, stronger effect = lower value",1.01
same,normalized growth,"S. cerevisiae deletion strains, locus YNL248C, strain rpa49, stronger effect = lower value",0.977
same,normalized growth,"S. cerevisiae deletion strains, locus YNL250W, strain rad50, stronger effect = lower value",1
same,normalized growth,"S. cerevisiae deletion strains, locus YNL271C, strain bni1, stronger effect = lower value",0.895 (active)
same,normalized growth,"S. cerevisiae deletion strains, locus YNL298W, strain CLA4, stronger effect = lower value",0.918
same,normalized growth,"S. cerevisiae deletion strains, locus YNL307C, strain MCK1, stronger effect = lower value",0.847 (active)
same,normalized growth,"S. cerevisiae deletion strains, locus YNL322C, strain KRE1 (second series), stronger effect = lower value",0.991
same,normalized growth,"S. cerevisiae deletion strains, locus YNL322C, strain KRE1, stronger effect = lower value",1.01
same,normalized growth,"S. cerevisiae deletion strains, locus YNR049C, strain mso1, stronger effect = lower value",0.994
same,normalized growth,"S. cerevisiae deletion strains, locus YNR052C, strain pop2, stronger effect = lower value",0.476 (active)
same,normalized growth,"S. cerevisiae deletion strains, locus YOL006C, strain TOP1, stronger effect = lower value",1.04
same,normalized growth,"S. cerevisiae deletion strains, locus YOL012C, strain htz1",0.221
same,normalized growth,"S. cerevisiae deletion strains, locus YOL147C, strain pex11, stronger effect = lower value",0.516 (active)
same,normalized growth,"S. cerevisiae deletion strains, locus YOR001W, strain rrp6, stronger effect = lower value",1.02
same,normalized growth,"S. cerevisiae deletion strains, locus YOR061W, strain CKA2, stronger effect = lower value",1.01
same,normalized growth,"S. cerevisiae deletion strains, locus YOR069W, strain VPS5, stronger effect = lower value",1.01
same,normalized growth,"S. cerevisiae deletion strains, locus YOR070C, strain gyp1, stronger effect = lower value",0.995
same,normalized growth,"S. cerevisiae deletion strains, locus YOR080W, strain dia2, stronger effect = lower value",1
same,normalized growth,"S. cerevisiae deletion strains, locus YOR083W, strain WHI5, stronger effect = lower value",0.988
same,normalized growth,"S. cerevisiae deletion strains, locus YOR106W, strain vam3, stronger effect = lower value",1.03
same,normalized growth,"S. cerevisiae deletion strains, locus YOR136W, strain idh2, stronger effect = lower value",0.953
same,normalized growth,"S. cerevisiae deletion strains, locus YOR144C, strain elg1, stronger effect = lower value",0.645 (active)
same,normalized growth,"S. cerevisiae deletion strains, locus YOR184W, strain ser1, stronger effect = lower value",0.636 (active)
same,normalized growth,"S. cerevisiae deletion strains, locus YOR231W, strain MKK1, stronger effect = lower value",1.01
same,normalized growth,"S. cerevisiae deletion strains, locus YOR265W, strain rbl2, stronger effect = lower value",1
same,normalized growth,"S. cerevisiae deletion strains, locus YOR270C, strain vph1, stronger effect = lower value",0.996
same,normalized growth,"S. cerevisiae deletion strains, locus YOR290C, strain snf2, stronger effect = lower value",0.972
same,normalized growth,"S. cerevisiae deletion strains, locus YOR316C, strain cot1, stronger effect = lower value",0.969
same,normalized growth,"S. cerevisiae deletion strains, locus YPL051W, strain arl3, stronger effect = lower value",1.01
same,normalized growth,"S. cerevisiae deletion strains, locus YPL055C, strain LGE1, stronger effect = lower value",1.07
same,normalized growth,"S. cerevisiae deletion strains, locus YPL078C, strain atp4, stronger effect = lower value",1.03
same,normalized growth,"S. cerevisiae deletion strains, locus YPL106C, strain sse1, stronger effect = lower value",0.997
same,normalized growth,"S. cerevisiae deletion strains, locus YPL240C, strain hsp82, stronger effect = lower value",0.998
same,normalized growth,"S. cerevisiae deletion strains, locus YPL241C, strain CIN2, stronger effect = lower value",1.01
same,normalized growth,"S. cerevisiae deletion strains, locus YPL256C, strain CLN2, stronger effect = lower value",0.995
same,normalized growth,"S. cerevisiae deletion strains, locus YPR119W, strain clb2, stronger effect = lower value",0.935
same,normalized growth,"S. cerevisiae deletion strains, locus YPR141C, strain kar3, stronger effect = lower value",0.995
same,normalized growth,"S. cerevisiae deletion strains, locus YPR163C, strain tif3, stronger effect = lower value",0.725 (active)
same,normalized growth,"S. cerevisiae deletion strains, locus YPR167C, strain met16, stronger effect = lower value",0.858 (active)
same,normalized growth,"S. cerevisiae deletion strains, strain wtn01, stronger effect = lower value",0.866 (active)
same,normalized growth,"S. cerevisiae strains, strain wild type, stronger effect = lower value",1.02
